Experimental data from PubChem BioAssay (Tox21).
“And” between values parts separate entries of the source, which are not always exact repeats. Equal entries are not always repeated. Records with an inconclusive call do not appear. Entries that show only a call come without a potency. Some compounds were tested as several samples or in several runs, with calls that do not always agree. The source made the active and inactive calls. Calls come from the whole dose curve; as a rule, active = well fitted cell-killing curve with a large enough effect in the repeat runs; inconclusive = weak or mixed curves, or effect the other way; inactive = no such curve, though single readings can be large or run the other way.

assay: qHTS assay to identify small molecule agonists of the farnesoid-X-receptor (FXR) signaling pathway - cell viability counter screen (AID 743218); details: FXR-bla HEK293T viability, CellTiter-Glo luminescence, 16 h; series mostly up to 62.6 µM; note: nearly all actives have a fitted effect of over 45% in size
Excerpt: U.S. Tox21 Program National Center for Advancing Translational Sciences [NCATS] NIH Chemical Genomics Center [NCGC] U.S. Environmental Protection Agency [EPA] National Institutes of Environmental Health Sciences [NIEHS] National Toxicology Program [NTP] U.S. Food and Drug Administration [FDA] Tox21 Assay Overview: The farnesoid-X-receptor (FXR), a nuclear hormone receptor, is highly expressed in liver, intestine, kidney and adrenal cortex. Natural ligands of FXR are the bile acids (Cholic acid, Chenodeoxy cholic acid etc). FXR is an important regulator of diverse metabolic pathways, including the bile acid homeostasis, lipid and glucose metabolisms. FXR regulates the expression of target genes by binding either as a monomer or as a heterodimer with the retinoid X receptor (RXR). Numerous studies have reported that FXR exerts protective function during cholestasis, diabetes, liver regeneration, and cancer. To identify compounds that activate FXR signaling, GeneBLAzer FXR-UAS-bla HEK 293T cell line (Invitrogen, Carlsbad, CA) containing a beta-lactamase reporter gene under the control of a UAS response element was used to screen the Tox21 10K compound library. The cytotoxicity of the Tox21 compound library against the FXR-bla cell line was tested in parallel by measuring the cell viability using CellTiter-Glo assay in the same wells.
Tox21 Assay Protocol Summary: FXR-bla cells were dispensed at 5000 cells/5uL/well in 1536-well black wall/clear bottom plates using a Multidrop Combi (Thermo Fisher Scientific, Waltham, MA) dispenser. After the assay plates were incubated at 37 C and 5% CO2 for 5 h, 23 nL of compounds dissolved in DMSO, positive controls or DMSO only was transferred to the assay plate by a Pintool station (Kalypsys, San Diego, CA). The assay plates were incubated at 37C for 16 h. After 1 uL of LiveBLAzerTM B/G FRET substrate was added using a Bioraptr Flying Reagent Dispenser (FRD) workstation (Beckman Coulter, Indianapolis, IN), the plates were incubated at room temperature for 2 h, and fluorescence intensity was measured by an Envision plate reader (PerkinElmer, Shelton, CT). For cell viability readout that measures cytotoxicity, 4uL/well of CellTiter-Glo reagent was added into the assay plates using a Bioraptr FRD. After 30 min incubation at room temperature, the luminescence intensity in the plates was measured using a ViewLux plate reader (PerkinElmer).
Potency is the fitted concentration of half-maximal effect.

SMILES | Potency
CCN1CCCC1CNC(=O)c1cc(S(=O)(=O)CC)c(N)cc1OC (stereo not given) | inactive
O=C(O)CP(=O)(O)O | inactive
CCCCOCCOC(=O)c1ccccc1C(=O)OCCOCCCC | inactive
CC(C)(C)NC(=O)[C@@H]1CN(Cc2cccnc2)CCN1C[C@@H](O)C[C@@H](Cc1ccccc1)C(=O)N[C@H]1c2ccccc2C[C@H]1O | inactive
CCC[C@H](N[C@@H](C)C(=O)N1[C@H](C(=O)O)C[C@@H]2CCCC[C@@H]21)C(=O)OCC | inactive
[Cl][In]([Cl])[Cl] | inactive
BrC1CCC(Br)C(Br)CCC(Br)C(Br)CCC1Br (stereo not given) | inactive and 20.8 µM (active)
CC1COc2c(N3CCN(C)CC3)c(F)cc3c(=O)c(C(=O)O)cn1c23 (stereo not given) | inactive
CC(=O)CC(C)=O | inactive
O=C(Nc1ccccc1SSc1ccccc1NC(=O)c1ccccc1)c1ccccc1 | inactive
NCCCCCC(=O)O | inactive
CCOc1ccc2c(c1)C(C)=CC(C)(C)N2 | inactive
O=C(Cl)c1cccc(C(=O)Cl)c1 | inactive
O=Cc1ccc(Cl)cc1 | inactive
CCC(=O)/C=C/C1C(C)=CCCC1(C)C (stereo not given) | inactive
COC(=O)c1cccc(C(=O)OC)c1 | inactive
CC(C)CCOC(=O)c1ccc(N(C)C)cc1 | inactive
Cc1cc(OCCOCC[N+](C)(C)Cc2ccccc2)ccc1C(C)(C)CC(C)(C)C | 17.3 µM (active) and 18.8 µM (active)
COC(c1ccccc1)(c1ccccc1)[C@H](Oc1nc(C)cc(C)n1)C(=O)O | inactive
Cc1cccc2n[nH]nc12 | inactive

SMILES | Potency
COc1ccc(COC(C)=O)cc1 | inactive
C=CC(=O)OCCCCCCOC(=O)C=C | inactive
Nc1cc(Cl)c(-c2cc(Cl)c(N)cc2Cl)cc1Cl | 43.6 µM (active) and 12.3 µM (active)
CC(C)C(=O)c1c(C(C)C)nn2ccccc12 | inactive
NCCO | inactive
CCCCCCC(O)CCCCCCCCCCC(=O)O (stereo not given) | inactive
Oc1ccc(Cl)cc1Cc1cc(Cl)ccc1O | 49 µM (active)
CC(=O)O[C@]1(C(C)=O)CC[C@H]2[C@@H]3C[C@H](C)C4=CC(=O)CC[C@]4(C)[C@H]3CC[C@@]21C | inactive
c1cnc2cc3c(cc2n1)C1CNCC3C1 | inactive
c1ccc2c(c1)CCCC2C1=NCCN1 (stereo not given) | inactive
CC1=C(C=O)C(C)(C)CC=C1 | inactive
OCCOCCN1CCN(C(c2ccccc2)c2ccc(Cl)cc2)CC1 (stereo not given) | inactive
C/C=C/c1ccc(OCC)c(O)c1 | inactive
COC(=O)/C=C/c1ccccc1 | inactive
O=C(O)c1cc(Cl)cc(Cl)c1 | inactive
Cc1ccnc2c1NC(=O)c1cccnc1N2C1CC1 | inactive
CNCCC(Oc1ccc(C(F)(F)F)cc1)c1ccccc1 (stereo not given) | 21.6 µM (active)
Cc1cc(C(C)(C)C)c(O)c(C(C)(C)C)c1 | inactive
c1ccc2c(c1)-c1cccc3c1c-2cc1ccccc13 | inactive
CC[C@H]1CN2CCc3cc(OC)c(OC)cc3[C@@H]2C[C@@H]1C[C@H]1NCCc2cc(OC)c(OC)cc21 | 27.6 µM (active) and inactive
